Here are results for 23 compounds from PubChem BioAssay (EPA / NIEHS).

As usually defined, the AC50 is the concentration giving half of the maximal activity seen.

Inconclusive results are not listed. Calls of active or inactive are those of the source. The calls were made as follows: active = hit-call score of the fitted dose curve at least 0.9, where 1 is the maximum; inconclusive = response in the unintended direction; inactive = score below 0.9.

For experiment [1], the target named is human Protein Tyrosine Phosphatase Non-receptor Type 1 (PTPN1), PTPN1 (gene 5770) (UniProt P18031). The experiment can be described thus: NVS_ENZ_hPTPN1: NovaScreen (NVS) Enzymatic Assay for human Protein Tyrosine Phosphatase Non-receptor Type 1 (PTPN1) (AID 2283201). A digest of the protocol: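 Chemicals were first tested in duplicate at 25 uM, and those passing threshold went on to singleton concentration series topping at 50 uM. Recombinant enzyme, specific substrate, product separated by mobility shift, fluorescence read at 1.33 h; activity loss relative to DMSO.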

The target of experiment [2] is human Phosphodiesterase 4A1 (PDE4A1), PDE4A (gene 5141) (UniProt P27815). Nature of the experiment: NVS_ENZ_hPDE4A1: NovaScreen (NVS) Enzymatic Assay for human Phosphodiesterase 4A1 (PDE4A1) (AID 2283191). A digest of the protocol:
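Fluorescent substrate turnover by recombinant PDE4A1 read after 1 h by mobility-shift separation. Primary duplicate screen at 25 uM; hits retested in concentration series with a 50 uM maximum, relative to DMSO.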

The target in experiment [3] is human Phosphodiesterase 5 (PDE5), PDE5A (gene 8654) (UniProt O76074). The experiment can be described thus: NVS_ENZ_hPDE5: NovaScreen (NVS) Enzymatic Assay for human Phosphodiesterase 5 (PDE5) (AID 2283194). The method, boiled down: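 Screening began in duplicate at 25 uM, with actives taken into concentration-response. Enzyme activity of recombinant PDE5 toward its substrate was measured at 1 h by fluorescence mobility-shift detection, relative to DMSO controls.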

Experiment [4] addresses Tyrosine-protein phosphatase non-receptor type 13 (Homo sapiens) (UniProt Q12923). The experiment can be described thus: NVS_ENZ_hPTPN13: NovaScreen (NVS) Enzymatic Assay for human Protein Tyrosine Phosphatase Non-receptor Type 13 (PTPN13) (AID 2283205). A digest of the protocol: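 Screened first at a single 25 uM in duplicate; compounds passing the threshold (e.g. 30% inhibition) were rerun in concentration series, top 50 uM. Recombinant enzyme, fluorescent substrate, mobility-shift separation, 0.5 h read. Data fitted as inhibition relative to DMSO.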

Experiment [5] has as its target human Protein Tyrosine Phosphatase Non-receptor Type 9 (PTPN9), PTPN9 (gene 5780) (UniProt P43378). Nature of the experiment: NVS_ENZ_hPTPN9: NovaScreen (NVS) Enzymatic Assay for human Protein Tyrosine Phosphatase Non-receptor Type 9 (PTPN9) (AID 2283209). A digest of the protocol:
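Sf9-expressed enzyme in a cell-free assay, fluorescence read 1.33 h after dosing with mobility-shift separation of substrate and product. Tested at 25 uM in duplicate, then up to 50 uM; signal loss versus DMSO.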

Experiment [6] concerns the target human Protein Tyrosine Phosphatase Receptor Type F (PTPRF), PTPRF (gene 5792) (UniProt P10586). Nature of the experiment: NVS_ENZ_hPTPRF: NovaScreen (NVS) Enzymatic Assay for human Protein Tyrosine Phosphatase Receptor Type F (PTPRF) (AID 2283213). A digest of the protocol: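 Cell-free fluorescence enzyme assay with recombinant protein and substrate; product separated by electrophoretic mobility shift. Read 1 h after dosing, single 25 uM duplicate screen, then concentration-response up to 50 uM; loss of signal vs DMSO.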

The target of experiment [7] is human Matrix Metalloproteinase-2 (MMP2), MMP2 (gene 4313) (UniProt P08253). The experiment can be described thus: NVS_ENZ_hMMP2: NovaScreen (NVS) Enzymatic Assay for human Matrix Metalloproteinase-2 (MMP2) (AID 2283184). A digest of the protocol: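 Compounds first screened in duplicate at a single 25 uM, with actives followed up in concentration series. Recombinant human MMP2 cleaves a fluorogenic substrate; fluorescence taken at 1 h, inhibition fitted relative to DMSO.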

Experiment [8] has as its target Serine/threonine-protein phosphatase PP1-alpha catalytic subunit (Homo sapiens) (UniProt P62136). The experiment can be described thus: NVS_ENZ_hPPP1CA: NovaScreen (NVS) Enzymatic Assay for human Protein Phosphatase 1 Aatalytic subunit Alpha (PPP1CA) (AID 2283200). A digest of the protocol: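 Chemicals were first screened in duplicate at 25 uM, and those passing threshold (e.g. 30% inhibition) were run as concentration series to 50 uM. Cell-free recombinant protein, 1.33 h read, fluorescent substrate/product mobility-shift detection, normalised to DMSO.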

Experiment [9] concerns the target human Phosphodiesterase 10 (PDE10), PDE10A (gene 10846) (UniProt Q9Y233). The experiment can be described thus: NVS_ENZ_hPDE10: NovaScreen (NVS) Enzymatic Assay for human Phosphodiesterase 10 (PDE10) (AID 2283195). The method, boiled down:
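Readout is fluorescence intensity following electrophoretic mobility-shift separation, 1 h after dosing of isolated PDE10A protein. Hits meeting a preset threshold at 25 uM went to concentration series (max 50 uM), analysed relative to DMSO.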

Experiment [10] deals with human Phosphoinositide 3-kinase alpha (PI3Ka), PIK3CA (gene 5290) (UniProt P42336). Nature of the experiment: NVS_ENZ_hPI3Ka: NovaScreen (NVS) Enzymatic Assay for human Phosphoinositide 3-kinase alpha (PI3Ka) (AID 2283196). The method, boiled down: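 Fluorescence/mobility-shift readout of substrate conversion by recombinant enzyme, 1 h post-dosing. Primary screen in duplicate at 25 uM; actives (e.g. ≥30% inhibition) retested in singleton concentration-response, top concentration 50 uM.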

Experiment [11] addresses Tyrosine-protein phosphatase non-receptor type 12 (Homo sapiens) (UniProt Q05209). Nature of the experiment: NVS_ENZ_hPTPN12: NovaScreen (NVS) Enzymatic Assay for human Protein Tyrosine Phosphatase Non-receptor Type 12 (PTPN12) (AID 2283204). A digest of the protocol: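 Single-concentration duplicates (25 uM) preceded singleton concentration-response up to 50 uM for chemicals passing threshold. Cell-free recombinant PTPN12 activity was read 1.33 h after dosing via fluorescence after mobility-shift separation; loss of signal versus DMSO.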

The target of experiment [12] is Tyrosine-protein phosphatase non-receptor type 11 (Homo sapiens) (UniProt Q06124). The experiment can be described thus: NVS_ENZ_hPTPN11: NovaScreen (NVS) Enzymatic Assay for human Protein Tyrosine Phosphatase Non-receptor Type 11 (PTPN11) (AID 2283202). A digest of the protocol:
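Compounds first tested in duplicate at 25 uM; those reaching ~30% inhibition rerun in singleton concentration-response, top 50 uM. Phosphatase activity measured after 0.5 h by fluorescence with mobility-shift separation, relative to DMSO.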

Experiment [13] has as its target human Matrix Metalloproteinase-9 (MMP9), MMP9 (gene 4318) (UniProt P14780). The experiment can be described thus: NVS_ENZ_hMMP9: NovaScreen (NVS) Enzymatic Assay for human Matrix Metalloproteinase-9 (MMP9) (AID 2283190).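 Also: cell-free recombinant MMP9 protease activity read by fluorescent substrate signal; active means inhibition seen as loss of fluorescence signal versus DMSO.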 The method, boiled down: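 Extracted enzyme, fluorescent substrate, 1 h post-dose read. Single conc 25 uM in duplicate, then concentration series for actives. Activity = signal loss relative to DMSO negative control.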

In experiment [14] the target is human Matrix Metalloproteinase-3 (MMP3), MMP3 (gene 4314) (UniProt P08254). Nature of the experiment: NVS_ENZ_hMMP3: NovaScreen (NVS) Enzymatic Assay for human Matrix Metalloproteinase-3 (MMP3) (AID 2283185). The method, boiled down: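 Fluorescent substrate turnover by recombinant MMP3 read after 1 h, signal loss scored against DMSO. Compounds first run in duplicate at 25 uM single dose, then actives confirmed by concentration series.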

For experiment [15], the target named is cAMP-dependent protein kinase catalytic subunit alpha (Homo sapiens) (UniProt P17612). The experiment can be described thus: NVS_ENZ_hPKA: NovaScreen (NVS) Enzymatic Assay for human Protein Kinase A (PKA) (AID 2283192). A digest of the protocol: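 Cell-free kinase activity read by fluorescence after mobility-shift separation of substrate and product, 1 h post-dosing. Single-concentration duplicate screen (25 uM) preceded singleton concentration series (top 50 uM); loss of signal versus DMSO.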

Experiment [16] concerns the target human Protein Phosphatase, Mg2+/Mn2+ Dependent 1A (PPM1A), PPM1A (gene 5494) (UniProt P35813). The experiment can be described thus: NVS_ENZ_hPPM1A: NovaScreen (NVS) Enzymatic Assay for human Protein Phosphatase, Mg2+/Mn2+ Dependent 1A (PPM1A) (AID 2283198). The method, boiled down:
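Primary screen in duplicate at 25 uM, with actives then titrated to a maximum of 50 uM. Recombinant PPM1A dephosphorylation of fluorescent substrate measured at 1 h, with substrate and product separated by mobility shift; inhibition fitted against DMSO.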

For experiment [17], the target named is human Protein Tyrosine Phosphatase Non-receptor Type 4 (PTPN4), PTPN4 (gene 5775) (UniProt P29074). The experiment can be described thus: NVS_ENZ_hPTPN4: NovaScreen (NVS) Enzymatic Assay for human Protein Tyrosine Phosphatase Non-receptor Type 4 (PTPN4) (AID 2283208). A digest of the protocol: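 Screened in duplicate at 25 uM, with hits then titrated to a top concentration of 50 uM. Recombinant Sf9-derived PTPN4 turnover was read by fluorescence with electrophoretic separation, 1.33 h after compound addition. DMSO served as baseline.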

For experiment [18], the target named is human Mitogen- and Stress-activated Protein Kinase-1 (Msk1), RPS6KA5 (gene 9252) (UniProt O75582). Nature of the experiment: NVS_ENZ_hMsk1: NovaScreen (NVS) Enzymatic Assay for human Mitogen- and Stress-activated Protein Kinase-1 (Msk1) (AID 2283187). A digest of the protocol: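 Chemicals first run in duplicate at 25 uM, with actives followed up in singleton concentration series to 50 uM maximum. Enzyme activity came from substrate/product mobility-shift separation with fluorescence detection after 1 h incubation of the recombinant protein.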

Experiment [19] concerns the target Tyrosine-protein phosphatase non-receptor type 14 (Homo sapiens) (UniProt Q15678). Nature of the experiment: NVS_ENZ_hPTPN14: NovaScreen (NVS) Enzymatic Assay for human Protein Tyrosine Phosphatase Non-receptor Type 14 (PTPN14) (AID 2283206). A digest of the protocol: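 Fluorescent substrate turnover by recombinant human PTPN14 was measured 0.5 h after compound addition, with substrate and product separated by mobility shift. Single-point screening at 25 uM, then concentration-response up to 50 uM for chemicals meeting threshold (e.g., 30% inhibition).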

Chain of Tyrosine-protein phosphatase non-receptor type 12 (Homo sapiens) (Q05209 whole entry, looked up): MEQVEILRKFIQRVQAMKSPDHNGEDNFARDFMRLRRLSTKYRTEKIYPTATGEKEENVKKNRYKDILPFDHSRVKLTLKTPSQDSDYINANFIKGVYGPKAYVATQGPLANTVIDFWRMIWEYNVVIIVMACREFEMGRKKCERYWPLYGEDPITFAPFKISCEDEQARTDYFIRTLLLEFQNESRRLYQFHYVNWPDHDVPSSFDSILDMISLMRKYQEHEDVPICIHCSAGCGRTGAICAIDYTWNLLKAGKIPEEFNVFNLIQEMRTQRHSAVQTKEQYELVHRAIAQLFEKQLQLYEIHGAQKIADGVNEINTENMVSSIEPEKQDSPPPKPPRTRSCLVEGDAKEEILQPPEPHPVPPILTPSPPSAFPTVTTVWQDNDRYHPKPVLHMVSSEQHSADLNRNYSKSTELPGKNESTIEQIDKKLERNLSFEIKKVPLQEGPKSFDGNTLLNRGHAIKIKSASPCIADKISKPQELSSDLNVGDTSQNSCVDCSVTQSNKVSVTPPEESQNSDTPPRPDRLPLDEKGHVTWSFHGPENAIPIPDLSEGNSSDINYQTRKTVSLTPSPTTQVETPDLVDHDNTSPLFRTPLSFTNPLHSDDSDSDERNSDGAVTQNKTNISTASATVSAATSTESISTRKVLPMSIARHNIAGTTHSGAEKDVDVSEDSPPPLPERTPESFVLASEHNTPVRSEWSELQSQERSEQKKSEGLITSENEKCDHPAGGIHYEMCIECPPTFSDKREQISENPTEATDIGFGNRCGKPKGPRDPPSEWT
Chain of human Matrix Metalloproteinase-9 (MMP9), MMP9 (gene 4318) (P14780 whole entry, looked up): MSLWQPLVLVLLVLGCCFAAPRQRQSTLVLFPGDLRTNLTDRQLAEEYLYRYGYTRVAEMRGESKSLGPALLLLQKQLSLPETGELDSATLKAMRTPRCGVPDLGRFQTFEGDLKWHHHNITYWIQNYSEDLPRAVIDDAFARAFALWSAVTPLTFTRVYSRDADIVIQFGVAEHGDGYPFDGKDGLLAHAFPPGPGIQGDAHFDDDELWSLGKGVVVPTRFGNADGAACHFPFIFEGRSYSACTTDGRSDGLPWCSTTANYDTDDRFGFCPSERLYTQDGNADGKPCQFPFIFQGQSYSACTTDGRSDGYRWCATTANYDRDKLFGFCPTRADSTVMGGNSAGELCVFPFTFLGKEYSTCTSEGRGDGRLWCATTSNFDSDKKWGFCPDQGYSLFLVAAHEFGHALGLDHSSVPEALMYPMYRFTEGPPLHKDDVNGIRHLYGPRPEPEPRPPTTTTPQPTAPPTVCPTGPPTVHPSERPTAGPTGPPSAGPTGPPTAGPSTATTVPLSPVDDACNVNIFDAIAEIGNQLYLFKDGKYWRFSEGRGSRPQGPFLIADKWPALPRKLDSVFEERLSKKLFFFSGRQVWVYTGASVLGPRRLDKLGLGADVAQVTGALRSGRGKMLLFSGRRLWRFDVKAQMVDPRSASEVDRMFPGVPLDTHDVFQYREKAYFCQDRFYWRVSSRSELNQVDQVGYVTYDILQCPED
Chain of human Protein Tyrosine Phosphatase Non-receptor Type 1 (PTPN1), PTPN1 (gene 5770) (P18031 whole entry, looked up): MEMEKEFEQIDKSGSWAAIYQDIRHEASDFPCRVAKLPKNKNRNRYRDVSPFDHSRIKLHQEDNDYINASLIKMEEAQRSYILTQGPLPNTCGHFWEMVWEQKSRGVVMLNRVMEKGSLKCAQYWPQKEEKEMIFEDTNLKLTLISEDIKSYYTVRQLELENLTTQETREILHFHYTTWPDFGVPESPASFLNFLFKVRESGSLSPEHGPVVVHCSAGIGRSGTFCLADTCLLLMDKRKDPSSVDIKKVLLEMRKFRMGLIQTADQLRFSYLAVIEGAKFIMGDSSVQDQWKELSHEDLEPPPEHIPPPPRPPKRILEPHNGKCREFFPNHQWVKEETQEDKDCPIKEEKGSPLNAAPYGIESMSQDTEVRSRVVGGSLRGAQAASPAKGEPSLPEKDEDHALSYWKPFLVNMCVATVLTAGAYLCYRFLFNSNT
Chain of Serine/threonine-protein phosphatase PP1-alpha catalytic subunit (Homo sapiens) (P62136 whole entry, looked up): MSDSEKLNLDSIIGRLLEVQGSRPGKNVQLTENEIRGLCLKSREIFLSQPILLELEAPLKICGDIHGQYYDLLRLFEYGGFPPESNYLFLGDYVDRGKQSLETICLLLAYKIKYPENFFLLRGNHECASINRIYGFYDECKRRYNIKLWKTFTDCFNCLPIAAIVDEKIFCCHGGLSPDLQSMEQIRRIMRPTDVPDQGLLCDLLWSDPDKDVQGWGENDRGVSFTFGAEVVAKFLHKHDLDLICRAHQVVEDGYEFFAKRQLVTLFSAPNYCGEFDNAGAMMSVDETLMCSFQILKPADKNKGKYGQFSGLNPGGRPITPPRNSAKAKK
Chain of human Protein Phosphatase, Mg2+/Mn2+ Dependent 1A (PPM1A), PPM1A (gene 5494) (P35813 whole entry, looked up): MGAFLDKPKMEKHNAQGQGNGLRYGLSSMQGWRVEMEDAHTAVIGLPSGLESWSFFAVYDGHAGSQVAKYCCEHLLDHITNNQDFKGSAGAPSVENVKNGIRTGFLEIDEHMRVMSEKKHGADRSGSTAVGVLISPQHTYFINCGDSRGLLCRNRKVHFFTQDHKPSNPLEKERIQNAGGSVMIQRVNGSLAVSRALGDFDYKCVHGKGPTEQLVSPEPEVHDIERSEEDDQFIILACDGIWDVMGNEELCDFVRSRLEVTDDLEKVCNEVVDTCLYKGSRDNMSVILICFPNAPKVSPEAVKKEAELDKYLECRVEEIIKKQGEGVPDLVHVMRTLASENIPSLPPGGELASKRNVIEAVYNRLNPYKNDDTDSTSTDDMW
Chain of human Phosphoinositide 3-kinase alpha (PI3Ka), PIK3CA (gene 5290) (P42336 whole entry, looked up): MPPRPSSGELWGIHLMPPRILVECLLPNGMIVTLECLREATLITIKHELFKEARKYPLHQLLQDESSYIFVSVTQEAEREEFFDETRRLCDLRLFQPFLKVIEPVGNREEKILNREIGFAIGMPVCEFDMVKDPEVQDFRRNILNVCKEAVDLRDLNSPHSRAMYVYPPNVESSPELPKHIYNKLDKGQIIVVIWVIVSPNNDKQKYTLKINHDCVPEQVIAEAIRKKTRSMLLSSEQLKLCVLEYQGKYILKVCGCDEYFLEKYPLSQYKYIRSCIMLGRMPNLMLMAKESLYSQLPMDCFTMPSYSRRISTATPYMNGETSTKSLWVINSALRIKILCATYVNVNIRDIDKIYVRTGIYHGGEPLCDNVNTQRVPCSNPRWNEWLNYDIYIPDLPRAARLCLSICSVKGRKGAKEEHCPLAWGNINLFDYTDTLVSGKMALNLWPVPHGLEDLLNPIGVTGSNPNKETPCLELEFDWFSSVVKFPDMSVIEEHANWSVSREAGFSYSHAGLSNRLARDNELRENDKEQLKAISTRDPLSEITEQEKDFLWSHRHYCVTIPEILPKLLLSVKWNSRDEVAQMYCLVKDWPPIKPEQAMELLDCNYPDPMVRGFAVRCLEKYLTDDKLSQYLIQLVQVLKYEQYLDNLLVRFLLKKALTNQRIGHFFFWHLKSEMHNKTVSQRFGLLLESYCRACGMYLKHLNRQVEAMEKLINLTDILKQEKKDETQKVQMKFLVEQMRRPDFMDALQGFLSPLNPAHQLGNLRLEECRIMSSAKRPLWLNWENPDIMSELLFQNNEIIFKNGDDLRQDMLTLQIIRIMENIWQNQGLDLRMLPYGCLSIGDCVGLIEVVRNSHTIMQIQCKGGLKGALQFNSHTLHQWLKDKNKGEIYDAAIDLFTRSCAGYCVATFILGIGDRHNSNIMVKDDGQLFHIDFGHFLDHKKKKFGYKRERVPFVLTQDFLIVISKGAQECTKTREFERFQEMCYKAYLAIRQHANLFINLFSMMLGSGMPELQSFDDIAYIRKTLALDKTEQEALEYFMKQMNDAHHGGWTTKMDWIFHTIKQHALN
Chain of Tyrosine-protein phosphatase non-receptor type 11 (Homo sapiens) (Q06124 whole entry, looked up): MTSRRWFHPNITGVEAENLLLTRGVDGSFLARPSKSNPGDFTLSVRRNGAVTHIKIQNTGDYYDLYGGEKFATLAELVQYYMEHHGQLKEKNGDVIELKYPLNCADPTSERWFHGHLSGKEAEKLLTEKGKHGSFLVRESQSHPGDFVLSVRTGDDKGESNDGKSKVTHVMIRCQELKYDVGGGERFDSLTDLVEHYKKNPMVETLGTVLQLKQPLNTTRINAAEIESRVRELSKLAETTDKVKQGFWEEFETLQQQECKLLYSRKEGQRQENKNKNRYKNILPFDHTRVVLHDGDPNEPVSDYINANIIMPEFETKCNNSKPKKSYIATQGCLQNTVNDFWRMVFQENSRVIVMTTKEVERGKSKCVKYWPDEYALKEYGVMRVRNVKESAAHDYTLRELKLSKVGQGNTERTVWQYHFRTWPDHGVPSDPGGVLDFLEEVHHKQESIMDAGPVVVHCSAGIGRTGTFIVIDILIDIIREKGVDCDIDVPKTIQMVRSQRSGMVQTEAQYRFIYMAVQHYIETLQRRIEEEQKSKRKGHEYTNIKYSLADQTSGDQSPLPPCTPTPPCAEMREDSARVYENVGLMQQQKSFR
Chain of human Matrix Metalloproteinase-2 (MMP2), MMP2 (gene 4313) (P08253 whole entry, looked up): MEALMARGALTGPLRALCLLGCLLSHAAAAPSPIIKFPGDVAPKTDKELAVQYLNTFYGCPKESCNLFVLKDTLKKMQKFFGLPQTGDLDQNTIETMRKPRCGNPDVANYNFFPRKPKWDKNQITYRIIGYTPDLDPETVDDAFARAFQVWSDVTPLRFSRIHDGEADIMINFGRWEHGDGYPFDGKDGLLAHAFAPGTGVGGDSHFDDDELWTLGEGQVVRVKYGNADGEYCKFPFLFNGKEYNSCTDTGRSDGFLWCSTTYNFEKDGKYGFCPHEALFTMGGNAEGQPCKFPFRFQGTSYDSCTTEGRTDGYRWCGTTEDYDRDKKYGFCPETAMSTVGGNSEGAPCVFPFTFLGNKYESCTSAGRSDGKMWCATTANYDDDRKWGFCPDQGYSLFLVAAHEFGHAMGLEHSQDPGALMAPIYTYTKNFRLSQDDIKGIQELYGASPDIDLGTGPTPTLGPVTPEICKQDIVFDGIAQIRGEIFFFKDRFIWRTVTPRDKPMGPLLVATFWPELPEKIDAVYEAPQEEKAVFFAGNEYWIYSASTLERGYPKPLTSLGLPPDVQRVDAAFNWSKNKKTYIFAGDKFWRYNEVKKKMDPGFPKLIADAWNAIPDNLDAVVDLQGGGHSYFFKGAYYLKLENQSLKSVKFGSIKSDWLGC

Consider `CCc1cccc(CC)c1N`, for which the outcome in experiment [1] was inactive.

In the case of `O=C(O)c1ccc2c(c1)nc(C(=O)NC1CCN(C3CC3)CC1)n2Cc1cc(-c2ccc(Cl)s2)on1`, the compound was called inactive in [2], in experiment [5] and in [6]. The AC50 in experiment [3] is 3.95 µM (active); in experiment [4] it was 0.257 µM (active).

Regarding `OC[C@H]1O[C@@](CO)(O[C@H]2O[C@H](CO)[C@@H](O)[C@H](O)[C@H]2O)[C@@H](O)[C@@H]1O`, the result in experiment [7] was inactive.

Regarding `c1ccc(C(O[C@@H]2CCCN(CCc3ccc4c(c3)OCO4)C2)c2ccccc2)cc1`, the result in [8] was inactive.

With `OCc1c[nH]c2ccccc12`, the AC50 in experiment [9] is 40.2 µM (active); in experiment [10], 19.3 µM (active).

In the case of `CCCCCCCCCC`, the compound was called inactive in [11].

With `OCCOCCOCCO`, the call in [12] and in experiment [11] was inactive.

As for `S=P(N1CC1)(N1CC1)N1CC1`, in experiment [13], the AC50 was 5.18 µM (active). The compound was classed as inactive in experiment [9].

`O=C(NO)C1(NS(=O)(=O)c2ccc(Oc3ccc(F)cc3)cc2)CCOCC1`: the AC50 in experiment [14] is 1.92 µM (active); in experiment [13], 0.00916 µM (active); in [3], 10.4 µM (active). For the same compound, the compound was classed as inactive in [15], in experiment [16], in [1] and in [17].

On to `CC(C)c1nnc2ccc(-c3ocnc3-c3cc(F)ccc3F)cn12`, for which the AC50 in experiment [9] was 2.78 µM (active).

For `NC(=O)N1c2ccccc2C=Cc2ccccc21`, in [3], the outcome was inactive.

For the compound `CCCCC(CC)C(=O)OCCOCCOCCOC(=O)C(CC)CCCC` (stereo not given), the result in experiment [5] was inactive.

Take `CC(C)CCCCCCOC(=O)C1CCCCC1C(=O)OCCCCCCC(C)C` (stereo not given): the compound was called inactive in experiment [8].

`CC[C@H](C)C(=O)O[C@H]1C[C@H](O)C=C2C=C[C@H](C)[C@H](CC[C@@H](O)C[C@@H](O)CC(=O)O)[C@H]21`: the compound was classed as inactive in [7], in experiment [13], in experiment [10] and in experiment [11].

As for `CC(=O)c1ccccc1`, the AC50 in experiment [7] is 26.7 µM (active).

Consider `CCCCCCCCN(C)C`, for which the compound was called inactive in [16] and in [8].

As for `C[C@@H](Oc1ccc(CNC(=O)c2cccnc2Oc2ccc3c(c2)OCO3)c(F)c1)C(=O)O`, the AC50 was 0.799 µM (active) in experiment [2] and 7.95 µM (active) in experiment [9]. In experiment [16], the result was inactive.

With `O=c1[nH]cnc2c1ncn2[C@H]1CC[C@@H](CO)O1`, the compound was called inactive in experiment [18], in experiment [9], in experiment [10], in experiment [1], in experiment [12] and in experiment [11]. The call in [4], in [19] and in [17] was inactive.

As for `CC(C)C(=O)Nc1ccc([N+](=O)[O-])c(C(F)(F)F)c1`, in experiment [7], the AC50 is 12.7 µM (active).

For `CCCCOC(=O)c1ccccc1`, the result in experiment [14] was inactive.

For the compound `c1ccc2cc3ccccc3cc2c1`, the call in [4] was inactive.

For the compound `C[C@]12C=CC(=O)C=C1CC[C@H]1[C@@H]3C[C@@H](O)[C@](O)(C(=O)CO)[C@@]3(C)C[C@H](O)[C@@]12F`, the compound was classed as inactive in experiment [8].

For `O=C1CN(N=Cc2ccc([N+](=O)[O-])o2)C(=O)N1`, the outcome in experiment [12] was inactive.
